{"source": "paper PMC7819943", "about": "“Rice protein-binding microarrays: a tool to detect cis-acting elements near promoter regions in rice”", "note": "Over roughly 68,000 sequences, “fluorescence intensity (a.u.)” has its median near 9,100; the highest 2% begin near 16,000. The sample as a whole holds a higher share of the highest values than the screen did."}
{"molecular_target": "OsWRKY34 (Oryza sativa, UniProt Q0JBA9 1-250)", "sequence (Q0JBA9 entry or part of it)": "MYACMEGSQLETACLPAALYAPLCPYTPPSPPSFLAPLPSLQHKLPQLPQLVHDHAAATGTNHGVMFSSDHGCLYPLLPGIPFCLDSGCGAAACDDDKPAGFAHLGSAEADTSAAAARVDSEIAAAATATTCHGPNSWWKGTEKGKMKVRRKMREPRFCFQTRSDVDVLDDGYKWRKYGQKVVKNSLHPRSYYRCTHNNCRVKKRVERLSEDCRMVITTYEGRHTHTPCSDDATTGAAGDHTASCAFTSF", "assay": "protein-binding microarray (RPBM); PBS, 2% BSA, 51.3 ng/ul salmon testes DNA, 50 uM zinc acetate, 200 nM TF, 25 C, 1 h; high values mean tight binding", "settings": "protein: recombinant; tags: N-terminal polyhistidine and DsRed monomer fusion (pET32a); label: CyDye5-dUTP incorporated in the synthesized complementary strand; 3' TTTTT single-stranded linker to array surface; dsDNA, one strand shown", "outline": "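Ni–NTA purification followed expression in E. coli BL21-CodonPlus of transcription factors fused N-terminally to a polyhistidine tag and DsRed. At 200 nM in PBS with 2% BSA, salmon testes DNA and 50 µM zinc acetate, the protein was incubated for 1 h at 25 °C with a custom Agilent array that had been primer-extended with Cy5-dUTP and blocked with 2% BSA. After washing, the array was read on an Axon 4000B scanner. The binding signal is per-feature fluorescence intensity in arbitrary units.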"}
{"sequence": "GCGGCGGTGGGGATGGGGATAGGGCGGCGGCGGCGGATGGCGGAGTCACCTAGTGCAG", "binding signal": "13600 fluorescence intensity (a.u.)"}
{"sequence": "GCTCGGCGGCGCCGCGGCGGCGGTGGCGGAGGCGGGGATGCGGAGTCACCTAGTGCAG", "binding signal": "8910 fluorescence intensity (a.u.)"}
{"sequence": "TCCATTTCCTTGTTTGGTTGGGTGGATGAGAATGGATTGACGGAGTCACCTAGTGCAG", "binding signal": "9010 fluorescence intensity (a.u.)"}
{"sequence": "AATGTGGTGGTGGTGGTGGTGAACGGAGGAGGGAGGGAGCCGGAGTCACCTAGTGCAG", "binding signal": "13000 fluorescence intensity (a.u.)"}
{"sequence": "GGCCGCGGCGGTGCGACGAAGAGCGGCGTCGGACAAGGGCCGGAGTCACCTAGTGCAG", "binding signal": "35900 fluorescence intensity (a.u.)"}
{"sequence": "TGTTGTGTGTTAGTTGTGGTGGTAGCATTTTTTCCTGGTACGGAGTCACCTAGTGCAG", "binding signal": "13000 fluorescence intensity (a.u.)"}
{"sequence": "AGGTTATTTTTTCCTTACCTTTTTTTTTTCTGATACTACTCGGAGTCACCTAGTGCAG", "binding signal": "9920 fluorescence intensity (a.u.)"}
{"sequence": "CCTCCGCTTCTTCGCCGCCGCCGCCATCCCGCCCTAGCGACGGAGTCACCTAGTGCAG", "binding signal": "9070 fluorescence intensity (a.u.)"}
{"sequence": "AATCACCTCCCTTATCTTACCTGCATGACAAATGCCTCGACGGAGTCACCTAGTGCAG", "binding signal": "8590 fluorescence intensity (a.u.)"}
{"sequence": "GTTTACATGTGTAGATCTAATGATGCGTTCAATCTAGTTTCGGAGTCACCTAGTGCAG", "binding signal": "8860 fluorescence intensity (a.u.)"}
{"sequence": "TTGACGGAGCATCTATACCCGGTTTTGTAGTTCATGAACACGGAGTCACCTAGTGCAG", "binding signal": "9100 fluorescence intensity (a.u.)"}
{"sequence": "CAACCCCACCGCCGCCGCCGCAAACCGTCTCGCCGTCGCCCGGAGTCACCTAGTGCAG", "binding signal": "11600 fluorescence intensity (a.u.)"}
{"sequence": "TTTTGGTTTTATGAGGCGGTGGATGGATACTTGTTACACTCGGAGTCACCTAGTGCAG", "binding signal": "10300 fluorescence intensity (a.u.)"}
{"sequence": "ATTTTATCACCCTGCTTAGAGTTTCGCCCGGAGCCATGAACGGAGTCACCTAGTGCAG", "binding signal": "10700 fluorescence intensity (a.u.)"}
{"sequence": "AAAGATCGCTTTTTCCGTGGTAGGCTTCTCCATTTTATTTCGGAGTCACCTAGTGCAG", "binding signal": "10700 fluorescence intensity (a.u.)"}
{"sequence": "GATTCTAAACATCCACTCACACCTCATTTTTTTCATTAGCCGGAGTCACCTAGTGCAG", "binding signal": "9350 fluorescence intensity (a.u.)"}
{"sequence": "GTTCTCTAGCCGCTTGTGATACTCGCAATCCTAAACCACGCGGAGTCACCTAGTGCAG", "binding signal": "8410 fluorescence intensity (a.u.)"}
{"sequence": "TGGCCGGAGCTAGGGTGGGTGGGTGGTTGGCCGCACCACCCGGAGTCACCTAGTGCAG", "binding signal": "8250 fluorescence intensity (a.u.)"}
{"sequence": "TGCTTGTGGTTTGTATGGAGTTTGGGTGAAGTGTCACGTACGGAGTCACCTAGTGCAG", "binding signal": "9660 fluorescence intensity (a.u.)"}
{"sequence": "AATGTTTGACACCGTTGACTTTTTAGTACGTGTTTGTCCACGGAGTCACCTAGTGCAG", "binding signal": "30200 fluorescence intensity (a.u.)"}
{"sequence": "TATATATATATATATATATATATATATATATATGTGTGTGCGGAGTCACCTAGTGCAG", "binding signal": "18100 fluorescence intensity (a.u.)"}
{"sequence": "GATACCGTTGACTTTTTAGCACATATTTGACCGTTCGTCTCGGAGTCACCTAGTGCAG", "binding signal": "39400 fluorescence intensity (a.u.)"}
{"sequence": "GTGGGGTGGGTGAGCGGGATGCGGGGCTTAGGCGGGGAAGCGGAGTCACCTAGTGCAG", "binding signal": "16500 fluorescence intensity (a.u.)"}
{"sequence": "ATCTATGTTTTTCTGCGGGCCGGGTTGGTTTGTTTCCTACCGGAGTCACCTAGTGCAG", "binding signal": "10300 fluorescence intensity (a.u.)"}
{"sequence": "CCCTCCTCTCCGCGCGCGCCACCTGTCCATCCGCGCGGAGCGGAGTCACCTAGTGCAG", "binding signal": "8970 fluorescence intensity (a.u.)"}
{"sequence": "CTTCTTCTATATCTGTAATCTTTCCTTATCTCCTCCCATGCGGAGTCACCTAGTGCAG", "binding signal": "8520 fluorescence intensity (a.u.)"}
{"sequence": "TGTGGATGGCGGGGCGAGGCGGAATGGGGCGAATGCGGCGCGGAGTCACCTAGTGCAG", "binding signal": "8240 fluorescence intensity (a.u.)"}
{"sequence": "TCCGTGACTATGCTTCTTCTTTTCTTTAATTTTCACCAGACGGAGTCACCTAGTGCAG", "binding signal": "8750 fluorescence intensity (a.u.)"}
{"sequence": "CCCGACCAAACACTACGAACTCTTCTACCTTCTTTGTTTCCGGAGTCACCTAGTGCAG", "binding signal": "12600 fluorescence intensity (a.u.)"}
{"sequence": "AGAAGGAGGAGGAGGAGGAGGAGGAGGAGGGGAGGAGAGCCGGAGTCACCTAGTGCAG", "binding signal": "10400 fluorescence intensity (a.u.)"}
{"sequence": "AAGACACAGCTTCAACACGTAACCTATGCACTACACACTACGGAGTCACCTAGTGCAG", "binding signal": "11700 fluorescence intensity (a.u.)"}
{"sequence": "ATATCCCTTCTCTTCCCTCATCTCTCCACCTCTTCCATCTCGGAGTCACCTAGTGCAG", "binding signal": "8890 fluorescence intensity (a.u.)"}
{"sequence": "CTGGCGAGCAGAGCAGGGGAGGGGAGGGGAGGGGATCCTGCGGAGTCACCTAGTGCAG", "binding signal": "15800 fluorescence intensity (a.u.)"}
{"sequence": "GGCGGGGCGGCGGAGGTGGTGGTGGGGAGGGCGAGAGATGCGGAGTCACCTAGTGCAG", "binding signal": "23400 fluorescence intensity (a.u.)"}
{"sequence": "TTGTCGTGTCACCTCCATTCTCACCCAACTTCCTTACCTACGGAGTCACCTAGTGCAG", "binding signal": "13300 fluorescence intensity (a.u.)"}
{"sequence": "TTGGTTGGTTGGTTGGTGTTTTGAGGCTTGGGTCGGCTTACGGAGTCACCTAGTGCAG", "binding signal": "17100 fluorescence intensity (a.u.)"}
{"sequence": "CGGCGCGGCGGAAGGAGGAGGGGTGGTGGATTCGTAGGGGCGGAGTCACCTAGTGCAG", "binding signal": "14600 fluorescence intensity (a.u.)"}
{"sequence": "AAACTTAGCAAGAGCTCTGACCTATTGGAAAATTTTCTTTCGGAGTCACCTAGTGCAG", "binding signal": "9480 fluorescence intensity (a.u.)"}
{"sequence": "GTCGTTGATTTTTTTAAAAATGTTTAACCGTTCGTTTTATCGGAGTCACCTAGTGCAG", "binding signal": "8170 fluorescence intensity (a.u.)"}
{"sequence": "CTGTTGTGTTGTGTTGTAATATGATTATGTGGGTGCTTATCGGAGTCACCTAGTGCAG", "binding signal": "8390 fluorescence intensity (a.u.)"}
{"sequence": "AGTCAATATCTTGCTTTGATACCTTTTTTTTTGCATTTTTCGGAGTCACCTAGTGCAG", "binding signal": "8050 fluorescence intensity (a.u.)"}
{"sequence": "GCGCGGCGTTGTTGGGTGTGTTCGTGAATCGGGCGGGATGCGGAGTCACCTAGTGCAG", "binding signal": "10500 fluorescence intensity (a.u.)"}
{"sequence": "ACCCGCACACCGTCCCGTGCCAGCTGCCTCGCCACCGTTCCGGAGTCACCTAGTGCAG", "binding signal": "11900 fluorescence intensity (a.u.)"}
{"sequence": "GGGAAACCAGGCTATCCTCTTGGTCACTCTGCACCAATTCCGGAGTCACCTAGTGCAG", "binding signal": "10500 fluorescence intensity (a.u.)"}
{"sequence": "TTCCCACCGCTGCCGCTCGTCCCGTCTCACCGATCCCTCCCGGAGTCACCTAGTGCAG", "binding signal": "10300 fluorescence intensity (a.u.)"}
